# Compound activity deposited in PubChem by The Scripps Research Institute Molecular Screening Center.
# KLK7 zymogen act = activators of human kallikrein-7 zymogen. 370,000 compounds, 0.9% hits. activation, % at 7 µM. purified proKLK7, EDANS-DABCYL substrate fluorescence; 100% is mature enzyme control, 0% vehicle. AID 652039;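 active = activation above the mean of all tested compounds plus 3 SD, computed per campaign excluding outliers beyond control limits, cut at about 13% in these data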
# ADAM17 inh = ADAM17 inhibition, QFRET primary screen; P78536; recombinant ADAM17, EDANS/DABCYL FRET peptide cleavage; inhibition, % at 6.95 µM; 370,000 compounds, 0.83% hits;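 active = inhibition above the mean of compounds lying between control limits plus 3 SD, set per campaign, cut at about 8.5% in these data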
# PLCb3 inh = inhibitors of human phospholipase C beta3; Q01970; Purified PLC-beta3, fluorogenic substrate, fluorescence; inhibition, % at 12.2 µM; 370,000 compounds, 0.18% hits; AID 720704; in the data active = inhibition above about 11%
# ADAM10 inh = inhibits human ADAM10; 370,000 compounds, 0.62% hits; inhibition, % at 7 µM; recombinant ADAM10, EDANS/DABCYL FRET peptide cleavage, 3 h; O14672;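 active = inhibition above a per-campaign cutoff equal to the mean of compounds falling between control-based bounds plus 3 SD, cut at about 20% in these data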
# PLC-gamma1 inh = inhibitors of human phospholipase C gamma1 | P19174 | 370,000 compounds, 0.84% hits | purified PLC-gamma1, fluorogenic substrate, fluorescence | AID 720700 | inhibition, % at 12.2 µM; in the data active = inhibition above about 9.5%
# ADAM10 counter = inhibits human ADAM10 in ADAM17 exosite counter-screen | shares compounds with ADAM17 inh | recombinant ADAM10, EDANS/DABCYL FRET peptide cleavage, 3 h | AID 743256 | 2,900 compounds, 47% hits | inhibition, % at 6.95 µM;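 active = mean inhibition over the triplicate runs exceeds the activity threshold set in the earlier primary screen, cut at about 20% in these data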
# ADAM17 confirm = human ADAM17 inhibition, confirmation; shares compounds with ADAM17 inh; recombinant ADAM17, EDANS/DABCYL QFRET peptide cleavage; inhibition, % at 6.95 µM; 2,900 compounds, 65% hits; AID 743257;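 active = mean inhibition across replicates above the hit cutoff set in the primary screen, cut at about 8.5% in these data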
# Numbers stand for hits; – = inactive; · = no result shown. The list is not random: actives were taken first. Their share in the collection is about 2.9%.
SMILES,KLK7 zymogen act,ADAM17 inh,PLCb3 inh,ADAM10 inh,PLC-gamma1 inh,ADAM10 counter,ADAM17 confirm
CCOC(=O)c1cnc2ccc(OCC)cc2c1N(C)Cc1ccccc1,–,9.4,–,–,–,24,15
O=S1(=O)CCN2C(c3ccc4c(c3)CCCC4)=CSC2=N1,–,8.7,11,–,–,24,12
C(=N\Nc1nc(Nc2ccccc2)nc(N2CCOCC2)n1)/c1c[nH]c2ccccc12,–,9.2,–,–,–,–,10.9
CN(Cc1ccccc1)N=Nc1nc[nH]c1C(N)=O,–,–,–,–,–,·,·
CCc1cc(=O)oc2c(C)c(OCC(=O)N3CCC[C@@H]3C(=O)O)ccc12,–,–,–,–,–,·,·
COc1ccc(-c2cc(-c3cc(C)ccc3O)[nH]n2)cc1,–,–,–,–,–,·,·
C#CCOc1ccc(C2C3=C(CC(C)(C)CC3=O)N(CC(=O)O)C3=C2C(=O)CC(C)(C)C3)cc1OC,–,–,–,–,–,·,·
O=C(CCCC(=O)N1CCc2ccccc21)N1CCc2ccccc21,–,–,–,–,–,·,·
O=C(CSc1nnc(-c2cccs2)n1Cc1ccco1)Nc1ccc(OCc2ccccc2)cc1,–,9.4,–,–,–,23.2,12.0
O=C(CSc1nnc(-c2cccs2)o1)c1cccc([N+](=O)[O-])c1,–,–,–,–,–,·,·
CCOC(=O)[C@]12CCCC=C1N(Cc1ccc(OC)cc1)C(=O)[C@@H]2CC(=O)N1CCCC1,–,–,–,–,–,·,·
Cc1ccc(C)c(NC(=O)c2cccc(Oc3ccc([N+](=O)[O-])cc3Cl)c2)c1,–,9.0,–,–,–,29.2,15.7
C/C(=N\NC(=O)c1c(Br)c(C)nn1C)c1ccc(NC(=O)C(C)Oc2ccc(Cl)cc2C)cc1 (stereo not given),–,9.1,–,–,–,–,–
O=C(COC(=O)[C@H](Cc1c[nH]c2ccccc12)NC(=O)c1ccc(Cl)cc1)Nc1ccc2c(c1)OCO2,–,13,–,–,–,36,20
CC(C)c1ccc(S(=O)(=O)Nc2ccc3c(c2)OCO3)cc1,–,12,–,–,–,–,–
CCN(CC)S(=O)(=O)c1cccc(-c2nnc(SCC(=O)NC3CCCCCCC3)n2N)c1,–,–,–,–,–,·,·
Nc1nonc1-c1nc2ccccc2n1CC(=O)N1CCCCC1,–,9.9,–,–,–,–,–
O=C(O)CCC(NC(=O)c1ccc(Cl)cc1)C(=O)O (stereo not given),–,–,–,–,–,·,·
CCN(c1ccc(NC(=O)CSCc2c(C)noc2C)cc1)C(C)C,–,–,–,–,–,·,·
COC(=O)C1=C(C)N=C2SCCC(=O)N2C1c1ccc(OC(=O)c2ccco2)cc1 (stereo not given),–,17,–,–,–,–,–
CCOC(=O)[C@@]12CN(C(=O)OC(C)(C)C)CC=C1N(Cc1ccc(OC)cc1)C(=O)[C@H]2CC(=O)NCc1ccc(C)o1,–,–,–,–,–,·,·
O=C(NC1CCCCN(Cc2cccc(Cl)c2)C1=O)c1ccc(COc2ccccc2)cc1 (stereo not given),–,10,–,–,–,–,11
CC1(C(=O)NS(=O)(=O)c2ccc(Br)cc2)CCN1C(=O)Cc1cccs1 (stereo not given),–,–,–,–,–,·,·
COc1cccc(CNC(=O)CSCc2cnn(-c3ccccc3)c2-n2cccc2)c1,–,13.9,–,–,–,–,–
COc1ccc(NS(=O)(=O)c2cc(NC(=O)c3cccs3)ccc2N2CCCC2)cc1,–,9.1,–,–,–,–,11
SMILES,KLK7 zymogen act,ADAM17 inh,PLCb3 inh,ADAM10 inh,PLC-gamma1 inh,ADAM10 counter,ADAM17 confirm
COc1ccc(CC(N)c2csc(Nc3ccc(C(=O)c4ccccc4)cc3)n2)cc1 (stereo not given),–,–,–,–,–,·,·
O=C(c1ccc(COCC(F)(F)F)o1)N1CCCCCC1,–,11,–,–,–,–,–
Cc1nnsc1NC(=O)OCc1ccc(Cl)cc1Cl,–,10,–,–,–,–,–
O=C(CSc1nnc(-c2ccccc2)n1-c1ccc(Cl)cc1)Nc1ccccc1-c1ccccc1,–,11,–,–,–,21,14
O=C(c1ccco1)N1CCN(c2nc(C3CC3)nc3c2nnn3Cc2ccccc2Cl)CC1,–,11,–,–,–,–,–
O=C(COC(=O)CNS(=O)(=O)c1c(Cl)cccc1Cl)Nc1ccccc1Sc1ccccc1,–,–,–,–,–,·,·
